Only some compounds are listed: those with a hit (about 3.9% of all), similar ones and a draw of the others.
TGFb inhibitor: qHTS for Inhibitors of TGF-b. HepG2 CAGA-GFP TGF-b/SMAD3 reporter, GFP fluorescence, 18 h; TGF-beta stimulated, 500 pg/mL final. Potency, µM (titrated, usually from 46.1 µM), for the others: top-dose activity, negative = inhibition, hits mostly inhibitors. 410,000 compounds, 1.2% hits; further: on the % scale 0 is the no-effect control and ±100 the full control effect; nearly all actives have a fitted effect of over 65% in size
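HEPG2 CAGA-GFP cells (1000/well, DMEM with 1% FBS) were pre-incubated 2 h at 37 degrees C, given compound by pin tool, then stimulated with TGF-beta at 500 pg/mL final for 18 h before per-cell GFP fluorescence imaging.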
ATXN2 expr inh: Primary qHTS for Inhibitors of ATXN expression; 360,000 compounds, 0.72% hits; Potency, µM (doses to about 57 µM), for the others: at the highest dose activity change, negative = inhibition, usual class: inhibitors; HEK-293 ATXN2-luciferase reporter, luminescence, 24 h; further: on the % scale 0 is the no-effect control and ±100 the full control effect; nearly all actives have a fitted effect of over 55% in size
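qHTS (up to 57 uM final) was run with 24 h compound exposure of reporter cells at 37 °C. Each well was multiplexed: SteadyGlo luminescence measured ATXN2-luciferase expression after a fluorogenic Gly-Phe-AFC viability readout (25 uM final).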
HT1080-NT tox: qHTS for induction of synthetic lethality in tumor cells producing 2HG: qHTS for the HT-1080-NT fibrosarcoma cell line | HT-1080-NT fibrosarcoma viability, CellTiter-Glo ATP luminescence, 48 h | Potency, µM (series often up to 46.1 µM), without a hit: top-dose activity, negative = less viability, most hits filed as cytotoxic | 360,000 compounds, 1.6% hits | AID 686970, 2013;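 further: NT is the 2HG producing partner of a matched IDH1 knockdown line; 0% = DMSO-treated cells and -100% = media-only wells without cells; nearly all actives have a fitted effect of over 55% in size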
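A 48-hour cytotoxicity screen used HT-1080-NT cells plated 2 hours before compound delivery. ATP-based CellTiter-Glo luminescence measured viability, normalized to DMSO and no-cell controls.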
S2 tox: Viability Counterscreen for Primary qHTS for Inhibitors of ATXN expression; S2 cells (HEK-293 line with an ATXN2-luciferase reporter) viability, CellTiter-Fluor protease fluorescence, 24 h; Potency, µM (doses to about 56.7 µM), actives largely listed as cytotoxic; 400,000 compounds, 0.49% hits; further: nearly all actives have a fitted effect of over 40% in size
HT1080 IDH1KD tx: qHTS for induction of synthetic lethality in tumor cells producing 2HG: qHTS for the HT-1080-IDH1KD cell line; HT-1080 IDH1 knockdown viability, ATP luminescence, 48 h; Potency, µM (doses to about 46.1 µM), inactives show at the highest dose activity, negative = toxicity, actives largely listed as cytotoxic; 360,000 compounds, 2% hits; AID 686971, 2013;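 further: 0% = DMSO wells and -100% = cell-free medium wells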
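Viability of IDH1-knockdown HT-1080 fibrosarcoma cells was assessed by CellTiter-Glo after 48 h at 37 °C with titrated compound; concentration-effect curves were classified by fit quality and response size.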
HepG2 tox-1: qHTS for Inhibitors of TGF-b: Cytotox Counterscreen | HepG2 CAGA-GFP viability, ATP luminescence, 18 h | Potency, µM (titrated, usually from 46.1 µM), for the others: at the top dose activity change, negative = cytotoxicity, usual class: cytotoxic | 410,000 compounds, 0.76% hits
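HepG2 CAGA-GFP cells (1000/well, DMEM with 1% FBS) received compound, then TGF-beta at 500 pg/mL final, and were incubated 18 hours at 37 degrees C. Viability was read by CellTiter-Glo luminescence. Media-only wells were set as complete cell-killing and DMSO as no toxicity.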
TGFb CAGA inh: qHTS for Inhibitors of TGF-b: Confirmation of Cherry Picks; Potency, µM (doses to about 46.1 µM), without a hit: top-dose activity, negative = inhibition, hits mostly inhibitors; 1,600 compounds, 63% hits; AID 720534, 2013; HepG2 CAGA-GFP TGF-b reporter, GFP fluorescence, 18 h; cells stimulated with TGF-beta, 500 pg/mL; shares compounds with TGFb inhibitor; further: on the % scale 0 is the no-effect control and ±100 the full control effect; nearly all actives have a fitted effect of over 65% in size
HepG2 tox-2: qHTS for Inhibitors of TGF-b: Cytotox Counterscreen for Cherry Picks | shares compounds with TGFb inhibitor | HepG2 CAGA-GFP viability, ATP luminescence, 18 h; cells stimulated with TGF-beta, 500 pg/mL | Potency, µM (series often up to 46.1 µM), for the others: at the top dose activity, negative = cytotoxicity, most hits filed as inhibitors | 1,600 compounds, 27% hits | AID 720535, 2013; further: on the % scale 0 is the no-effect control and ±100 the full control effect; nearly all actives have a fitted effect of over 70% in size
TGFb CCL64 inh: qHTS for Inhibitors of TGF-b: CCL64 Cells Orthogonal Assay for Cherry Picks. Potency, µM (top dose mostly 46.1 µM), inactives show top-dose activity, negative = inhibition, usual class: inhibitors. shares compounds with TGFb inhibitor. 1,600 compounds, 41% hits. CCL64 CAGA-GFP reporter, TGF-b stimulated, GFP fluorescence, 18 h; further: nearly all actives have a fitted effect of over 65% in size
TGFb COP inh: qHTS for Inhibitors of TGF-b: Hit Validation in HepG2 Cells using COP promoter. shares compounds with TGFb inhibitor. HepG2 COP-GFP TGF-b reporter, GFP fluorescence, 18 h; cells stimulated by added recombinant TGF-beta. Potency, µM (doses to about 46.1 µM), inactives show at the highest dose activity, negative = inhibition, hits mostly inhibitors. 1,600 compounds, 3% hits; further: nearly all actives have a fitted effect of over 70% in size
* = called active by the depositor; i = inactive; u = inconclusive; x = not tested or not shown; [ ] = dose if it differs, or a comment. The call rests on the fitted dose curve; in most records, active means well fitted curve in the direction sought with a large enough effect; inconclusive means small, poorly fitted or top-dose-only effect, or another doubt; inactive means no such curve, though single readings can be large; an effect the other way counts as inactive or inconclusive. Potency means the concentration at half of the fitted maximal effect.

SMILES	TGFb inhibitor	ATXN2 expr inh	HT1080-NT tox	S2 tox	HT1080 IDH1KD tx	HepG2 tox-1	TGFb CAGA inh	HepG2 tox-2	TGFb CCL64 inh	TGFb COP inh
COCCOC(=O)c1[nH]c2c(c1C)C(=O)CC(c1ccc(N(C)C)cc1)C2 (stereo unspecified)	4%	19%	4%	i	1%	1%	x	x	x	x
CCc1cc(C(=O)NCc2c(C)ncc3c2CCN(C(=O)C2=CCCC2)C3)no1	x	x	x	i	x	x	x	x	x	x
O=S(=O)(c1ccccc1F)N1CCN(Cc2cc3c(cc2Br)OCCO3)CC1	13µM*	-16%	7%	i	2%	0%	u	-21%	u	-4%
O=C1CCCN1CCCNc1nc(NCc2ccccc2)nc2ccsc12	3.2µM*	-9%	-8%	i	-11%	-37%	2.9µM*	7.3µM*	5.2µM*	48%
CCN(CC)C(=O)c1nc[nH]c1C(=O)N1CCN(c2ccccc2)CC1	u	8%	-12%	i	-12%	4%	-5%	3%	8%	18%
CC(C)C(=O)N1CCN(c2ccc(NC(=O)c3ccc([N+](=O)[O-])o3)cc2Cl)CC1	7.9µM*	u	7.3µM*	i	u	-55%	5.8µM*	21µM*	u	-7%
CN(C)S(=O)(=O)c1ccc(Cl)c(NC(=O)CN2CCC(Cc3ccccc3)CC2)c1	u	-15%	-26%	i	-27%	-1%	13µM*	u	u	17%
COc1ccccc1N1C(=O)c2ccccc2NC1c1ccncc1 (stereo unspecified)	11%	-18%	12%	u	8%	3%	x	x	x	x
Clc1ccc2c(SCC3CO3)c3ccccc3nc2c1 (stereo unspecified)	7.9µM*	u	u	x	18µM*	-49%	16µM*	18µM*	21µM*	16µM*

Screening data from PubChem.
